This is an account of results in ChEMBL document CHEMBL4513141, “CO-ADD screening of NIH (USA) - Clinical Collection” (2021).

Results with a measured potency or affinity are listed apart.

In this assay the test system is Staphylococcus aureus. The note with it: Concentration 20 uM; ASSAY_TEST Inhibition of Bacterial Growth; detection method Absorption (OD600); MEDIA CAMHB; plate type 384well; NBS; CORNING #3640; time 18 hr.
`C=CCc1ccc(O)c(-c2ccc(O)c(CC=C)c2)c1` [HONOKIOL]: the Inhibition was 11.41%. In the case of `NC(=O)N1c2ccccc2C=Cc2ccccc21` [CARBAMAZEPINE], the Inhibition is listed as 10.71%. Turning to `Cc1ccc(Cl)c(Nc2ccccc2C(=O)[O-])c1Cl.O.[Na+]` [MECLOFENAMATE SODIUM], the Inhibition stood at 27.36%. In the case of `COc1ccc2c(c1)c(CC(=O)O)c(C)n2C(=O)c1ccc(Cl)cc1.O`, the Inhibition is on record as 8.16%. With `CC(C)[N+](C)(CCOC(=O)C1c2ccccc2Oc2ccccc21)C(C)C.[Br-]` [PROPANTHELINE BROMIDE], the Inhibition turned out to be 16.95%. Consider `Cc1[nH]cnc1CN1CCc2c(c3ccccc3n2C)C1=O.Cl` [ALOSETRON HYDROCHLORIDE], for which the Inhibition is 8.61%.

In the case of `COc1ccc2[nH]c([S+]([O-])Cc3ncc(C)c(OC)c3C)nc2c1` (configuration not stated) [OMEPRAZOLE], the Inhibition is on record as 3.38%.

Regarding `COC(=O)C1=C(C)NC(C)=C(C(=O)O[C@@H]2CCCN(Cc3ccccc3)C2)[C@@H]1c1cccc([N+](=O)[O-])c1.Cl`, the Inhibition is 8.73%. With `C[C@@H]1O[C@@H](OC[C@H]2O[C@@H](Oc3c(-c4ccc(O)c(O)c4)oc4cc(O)cc(O)c4c3=O)[C@H](O)[C@@H](O)[C@@H]2O)[C@H](O)[C@H](O)[C@H]1O` [RUTIN], the Inhibition amounted to 17.86%. Turning to `COc1cc(OC)c(C(=O)CCCN2CCCC2)c(OC)c1.Cl`, the Inhibition was determined as 14.97%. Regarding `OCCN(CCO)c1nc(N2CCCCC2)c2nc(N(CCO)CCO)nc(N3CCCCC3)c2n1` [DIPYRIDAMOLE], the Inhibition was -23.93%. To `CC(C)NCC(O)COc1ccc(CC(N)=O)cc1` (configuration not stated) [ATENOLOL] belongs 9.69%.

As for `CC[C@H](C)C(=O)O[C@H]1C[C@@H](C)C=C2C=C[C@H](C)[C@H](CC[C@@H]3C[C@@H](O)CC(=O)O3)[C@H]21` [LOVASTATIN], the Inhibition is 9.76%. With `CN1CCN(CCCN2c3ccccc3Sc3ccc(C(F)(F)F)cc32)CC1.Cl.Cl` [TRIFLUOPERAZINE HYDROCHLORIDE], the Inhibition is reported as 19.71%. `Cc1ccc(O)c([C@H](CCN(C(C)C)C(C)C)c2ccccc2)c1.O=C(O)C(O)C(O)C(=O)O` [TOLTERODINE TARTRATE]: the Inhibition is recorded as -0.49%. With `CSc1ccc2c(c1)N(CCC1CCCCN1C)c1ccccc1S2.Cl` (configuration not stated) [THIORIDAZINE HYDROCHLORIDE], the Inhibition was 2.86%. `CNCC[C@H](Oc1cccc2ccccc12)c1cccs1.Cl` [DULOXETINE HYDROCHLORIDE]: the Inhibition was -17.99%. Take `COc1ccc(/C=C/C(=O)Nc2ccccc2C(=O)O)cc1OC`: the Inhibition is reported as 8.38%.

In the case of `CS(=O)(=O)c1ccc(C2=C(c3ccccc3)C(=O)OC2)cc1` [ROFECOXIB], the Inhibition is 8.94%. For the compound `Cc1nc2ccccn2c(=O)c1CCN1CCC(C(=O)c2ccc(F)cc2)CC1` [PIRENPERONE], the Inhibition is given as 1.36%.

For the compound `CCN1CCC[C@H]1CNC(=O)c1c(O)c(Cl)cc(Cl)c1OC` [RACLOPRIDE], the Inhibition was 2.11%. Take `CCN(CC)CCOc1ccc(C(=C(Cl)c2ccccc2)c2ccccc2)cc1.O=C(O)CC(O)(CC(=O)O)C(=O)O` [CLOMIPHENE CITRATE]: the Inhibition is given as 43.2%. The figure for `C#C[C@]1(O)CC[C@H]2[C@@H]3CCc4cc(O)ccc4[C@H]3CC[C@@]21C` [ETHINYL ESTRADIOL] is 1.21%. Take `CN(C)CCOC(c1ccc(Cl)cc1)c1ccccn1.O=C(O)/C=C\C(=O)O` (configuration not stated) [CARBINOXAMINE MALEATE]: the Inhibition was 10.84%. On to `O=C(CCNNC(=O)c1ccncc1)NCc1ccccc1` [NIALAMIDE], for which the Inhibition is reported as 16.28%. Turning to `CC(N)(Cc1ccc(O)c(O)c1)C(=O)O` (stereo not drawn) [METHYLDOPA (RACEMIC)], the Inhibition is listed as -29.5%. With `COc1ccc(OC)c(C(O)CNC(=O)CN)c1.Cl` (configuration not stated) [MIDODRINE HYDROCHLORIDE], the Inhibition came out at 15.42%. As to `CC(C[N+](C)(C)C)OC(N)=O.[Cl-]` (configuration not stated) [BETHANECHOL CHLORIDE], the Inhibition was determined as 5.38%.

On to `Nc1nc(O)c2ncn(CCC(CO)CO)c2n1` [PENCICLOVIR], for which the Inhibition is 6.12%. On to `CC(C)C[C@H](NC(=O)[C@@H](O)[C@H](N)Cc1ccccc1)C(=O)O` [UBENIMEX], for which the Inhibition amounted to 8.9%.

Consider `COCC1=C(C(=O)OC(C)OC(=O)OC(C)C)N2C(=O)[C@@H](NC(=O)/C(=N\OC)c3csc(N)n3)[C@H]2SC1` (some centres not stated) [CEFPODOXIME PROXETIL], for which the Inhibition is reported as -13.09%. Turning to `O=C(O[C@H]1[C@H](Oc2ccccc2COC(=O)C2(O)C=CCCC2=O)O[C@H](CO)[C@@H](O)[C@@H]1O)c1ccccc1` (some centres not stated) [TREMULACIN], the Inhibition came out at 15.86%.
